Over roughly 59,000 sequences, the read-out has its median near -0.00055; the lowest 2% begin near -2. This excerpt belongs to a sample that is enriched for the lowest values.

This experiment can be described thus: Identification of proteins required for the processing of the EWS-FLI1 nascent transcript.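 Further: robust z of luciferase light less the median z of siRNAs with the same seed.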 The settings on record: TC32 Ewing sarcoma NR0B1-luc vs CMV-luc (EWS-FLI1 target promoter against control promoter), 48 h; screened at 20 nM (by protocol). In outline:
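Three siRNAs per gene, each in a separate well at 20 nM, were transfected into TC32 cells bearing either reporter construct. Luminescence was measured two days on, and per-gene comparison relied on seed-corrected Z values.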
The sequence UAUAAGAAAUGGUUUUGUC against OR6C6 gave a seed-corrected z-score of 0.719. The sequence UAAUCUUCAUACGCAGUGC against HNRNPR yielded a seed-corrected z-score of 0.713. In turn, UGUAGUAUCUGAGUCAACC against CENPE registered a seed-corrected z-score of -2.96. The result for UAUGUGCUGGUGAUCCUUC against DEAF1 reads 0.839; that for UUUCCUCUUAGUCAACUUC against CHIC1, -0.602. On to UUUCUGCUUGUAUCUGCCC against C1QC, for which the seed-corrected z-score is -2. Regarding UUUGUUCCAAGGCAUUCAC against CCDC129, the seed-corrected z-score was 1.07.

In turn, AGUGUCUCUACUCAGGUUC against CSF2 showed a seed-corrected z-score of 1.91. The sequence AUAUCAUUUACUGACAUAG against DNAJB4 yielded a seed-corrected z-score of -0.41.

AUACGUGAUACUUCCCUCC against MS4A13 came in with a seed-corrected z-score of -1.19. As to UCCCGGUACAUGUUGUGGG against RPL18A, the seed-corrected z-score is -2.34. In the case of AUUAUGAGCAUGCAGGUUC against ANKRD6, the seed-corrected z-score is 1.1. On to AACUUGAUCAAGUAGCUCG against EBLN1, for which the seed-corrected z-score was -0.0938.

Take UAUUCUGUAGGCUCAAAAC against KRTAP4-11: the seed-corrected z-score was -3.43. In turn, UUAGGAACUCGAACGACGU against GTF2F1 displayed a seed-corrected z-score of 0.889. As to UUUCGAAGUUGCAUGGUUG against KDM5D, the seed-corrected z-score was determined as -0.291. In turn, UUACUUUGUAGAUACAACA against FAM201A gave a seed-corrected z-score of -1.74. For AAAGUUCUCAGGGUAGUGG against TOP3B, the seed-corrected z-score is -0.163. The result for UUCGUAGUGGAGUGAAUCC against DHH reads -0.195.

As to UGUCUUUCAAACGUAGGCC against ZNF792, the seed-corrected z-score is -3.5.

The sequence UUCUUACACCUGACGAAGC against WNT5B gave a seed-corrected z-score of 0.217. In the case of AAUGUUUCCCACAUGGAUG against SMARCB1, the seed-corrected z-score amounted to -1.85. Consider UAAGCACACAUUUACUUGG against HIST1H2BG, for which the seed-corrected z-score came to 0.782. For UUGACUACGAUGAGCUUGC against ETV3L, the seed-corrected z-score was 1.16. Regarding UAACAUACACUAGAUCGCC against FOLH1, the seed-corrected z-score is -3.06. UCGGUGAUGAGGCUGAUCC against G6PC3 returned a seed-corrected z-score of -0.843. UCAUCGCCUAUGUCGAUGC against ABCC11 registered a seed-corrected z-score of 0.255. The value for UCACGGUGCACAAAGUUCU against ZAP70 was -0.0104; that for AGCAGUAUAAAACAGGAGC against TIPARP was 0.177.

For UCCUUUUCCACGACCAUCG against CCR2, the seed-corrected z-score was -1.29.

For UUGGAGUUCAGGAUCCUCU against MYO19, the seed-corrected z-score was 0.563.

On to UGAGAGUUGAGCCUUAUCA against OR8B8, for which the seed-corrected z-score is -2.36. Turning to UUCGGUUCAUGACAAAUAC against SLC35F5, the seed-corrected z-score is 0.354. For the sequence UUUGUUGUCUGGUUGGAGC against ZDHHC14, the seed-corrected z-score was -0.328. UUCUGGUUCACCGUCUUCC against SLC13A2 registered a seed-corrected z-score of -1.96. Regarding AAAGGUAGAAAGAAGGACU against ZDHHC8P1, the seed-corrected z-score is -0.722. Take UCUCCAAGAAGUUCACUGG against SOX6: the seed-corrected z-score was 0.406. The value for UUAUGAUCCAGGUAGAGGA against INHBE was 0.817; that for UCUAGGACAGCUCUUAUCC against EDEM3 was 0.599. Consider UUACGUUCAGAGUCUAUCG against C17orf75, for which the seed-corrected z-score is 0.0852. In turn, UUUGUUGUAGUCACAUUCC against S100A3 gave a seed-corrected z-score of -1.11. The sequence UAGAAUCCCACUGCGAUGC against TTYH3 gave a seed-corrected z-score of -0.966. UUGCCUAUCAGUAGCAGUU against RAB3D: the seed-corrected z-score was -2.07. Regarding AUCUUUCGAACUACAAUUG against PSME4, the seed-corrected z-score came out at 1.14. The result for UCAGGCUCAACCACCAGCA against ESRRA reads -1.16; that for UCUGUUACAAUUGUUCCAC against ETF1, -0.812; that for UUCUUACCAGUGUUGAUGG against KIF11, -2.21. As for UCUUUAGGAAUGUAAAGCC against SKIV2L2, the seed-corrected z-score was 0.824. The sequence UCUUGUGCUAAAUCCCUGC against BRINP3 showed a seed-corrected z-score of -0.668. For UUUGGGCCUGCUGAAAUUG against RNF148, the seed-corrected z-score was 0.493. As to AGUAGAAAGACCAUGCUUG against TUBB2A, the seed-corrected z-score was 0.712. Sequence UGCUUUUUCAUGGACCACC against SOD1 registered a seed-corrected z-score of -3.09. Sequence UUCAUCACAACCUUCCGUG against TLR5 displayed a seed-corrected z-score of 0.937. UCUCGGUUCAUUUUCUUGA against HOXC10 had a seed-corrected z-score of 0.936.

The sequence UCUGUUAAUGCUAUUCUCC against C2orf61 returned a seed-corrected z-score of 0.146. In turn, UUCUUUGAUAGACUUCACC against FTMT gave a seed-corrected z-score of 0.658. In the case of AGAUCUACUACAGCCGUUC against RARS2, the seed-corrected z-score is 0.391. The sequence UCGAUGUAGAGGAUGCUGA against GDF7 came in with a seed-corrected z-score of -2.35. As for UUUUCUUGCGUUUAUGUGG against C11orf57, the seed-corrected z-score came out at 0.448. In turn, UCAGGGCACAGCUAUAAGG against CPAMD8 registered a seed-corrected z-score of 0.0569. Consider AAAAGACAUACAUGAAGAC against GJB1, for which the seed-corrected z-score was -0.779.

As to UUGCAUUUUAUCACAGUAG against LY96, the seed-corrected z-score was -0.122. The result for UGAUGAACUGGUUAUGAGG against LAPTM5 reads 1.26; that for UCAGCAAAAACAUCUCACU against OR4Q3, 0.873. The result for UCUAUAUCUCCGUAAUUCC against TRRAP reads -2.5; that for UCAGAUUUCAGAUCUUUGA against ANXA11, 0.136. The sequence UUGGGUCAAUCCAUUUCUC against C10orf55 returned a seed-corrected z-score of 0.749. For the sequence UGACGGCUGGUCGUGAUCU against SPDYE2, the seed-corrected z-score was 0.00759. For the sequence AGACGUUCCAUUCAUAUCU against RBMY1F, the seed-corrected z-score was 0.399. Turning to UUCUCGAUUAAGAAGUUUC against C18orf21, the seed-corrected z-score worked out at 0.33. In turn, UAGCAUGUAACGUGUGACC against CNTNAP1 gave a seed-corrected z-score of -0.734. The value for AUAGUAAAACCAAUUACCC against OR2J2 was -2.15; that for UUUCGUUCUUACGAGAUCC against PKHD1L1 was 1.16; that for UAAUUUCAAGCCGAUCUUC against EIF3H was -1.14. The value for AAUACCUCAACAUUGAUCC against LILRA6 was 0.22; that for UUUGUUGCAGAAUACAUAG against CTH was -13.9. UAUUGUAAGAAAACCCUUG against GNA13 showed a seed-corrected z-score of 1.07. The result for AGAAAAUCUAUCUUCCUCU against PFDN5 reads -0.0703; that for AGUCAUAUCAUUUAUAGUG against FOXQ1, -0.473; that for AAUAGAACAAGGACAGGAC against SAYSD1, -1.61. The result for UCCAGUUCUCCGGUGAUCU against SYNE3 reads 0.481; that for UGAGUCAUCCACGCAGUUC against PSCA, 0.371; that for AAAGUUGCAGUUGGUCUCC against ZACN, -3.49. The value for UUCUCCAUCAUGCGAAUGG against FEN1 was 0.188; that for AAUGAGAUUAUGUUGGUCA against SNX29 was -1.19.

UGAGUUUGAAGGUGAAUUC against TMEM207 came in with a seed-corrected z-score of 0.374. Turning to UCAGAGCGAUUUUCAGUAC against KCTD21, the seed-corrected z-score stood at 0.306. The result for UUGGUUGGAACUACUUACG against STARD9 reads -3.22.

AAUAUCAAUACGAUCUCUG against SNAP23: the seed-corrected z-score is -0.225.

In turn, ACAGGGACUUGAACUGGGC against IFNL3 showed a seed-corrected z-score of -2.31. As to UUCACUCUCAAACUGGUCC against CNOT3, the seed-corrected z-score was determined as -0.499. With UUAGCUCCAAGUCUUGCAG against HDLBP, the seed-corrected z-score was 0.263.

Consider UUUCUAGCUAAGGUCAAAC against SHOC2, for which the seed-corrected z-score is -0.857. AUACUGGACACUCUUGCCG against RNF5 showed a seed-corrected z-score of -2.86.

As for UCACGUUUAUUCUGAAUCC against NDC1, the seed-corrected z-score is -1.1. Sequence UGAACCACCAGGGUAUACG against CDH1 had a seed-corrected z-score of 1.03. With UAAGAUACUAUGGGAAAUA against C20orf166-AS1, the seed-corrected z-score was -2.11. UUUGAUUUGGUUGUGACCC against ZYX showed a seed-corrected z-score of -0.301. Consider UCAGUUGCUUAUGAUAGUC against CCDC73, for which the seed-corrected z-score is -2.71. For the sequence AACCGAUUCAUGACCACCG against AQP5, the seed-corrected z-score was determined as 0.51. For the sequence AUAGAAGUCAACCUCAUUC against CASQ2, the seed-corrected z-score was 0.181.

As for AAGAGAUCCAGCUUCCUGC against SPEG, the seed-corrected z-score amounted to -0.187. Take UUUGCAGGUAGAAUUAAGG against B3GALT5-AS1: the seed-corrected z-score is -2.65. For the sequence UACGAAUCAAACCAAGAUC against RASGRP3, the seed-corrected z-score was -0.4. The value for UUCAAAUCCCUAUUAAAGC against ARFIP1 was 0.962; that for UAGAAAGUCUUUACUAUGU against PIGA was -1.02; that for UAGCGAAUCUGUAAGCUGC against MLLT10 was -0.471. Regarding UAGCCGCUGACUUUGAUGC against SLC39A13, the seed-corrected z-score was 0.264.

The sequence UUUGCUCCCACCAAAUACC against KLHDC1 came in with a seed-corrected z-score of 1.18. Turning to ACGAUUACAACUUCGAUCC against DOCK7, the seed-corrected z-score is 1.63. Turning to UCUUGUUCCACCACGUCUC against GRID2, the seed-corrected z-score was 0.102. For AUCACUCUCACAUACAUGG against RCAN1, the seed-corrected z-score was -0.288. UUGACCAUCAAGUAUUAGC against WDR47 registered a seed-corrected z-score of -10.6. Take UGAGUUCUGAUCGCAGUUC against MCC: the seed-corrected z-score amounted to -0.00975.

For the sequence AAUUGUUCACUGACCAGGC against WNT8A, the seed-corrected z-score came to -0.645.

Take UUUGGAUGUACGUGUAUAC against DYRK4: the seed-corrected z-score is 0.282. Take UUCUCAUCGAGCCUGAAGU against FAM187B: the seed-corrected z-score amounted to 1.36.

UUCUAUUUAGGAGAGCUUC against RPS16P10 displayed a seed-corrected z-score of -1.32. For AGAGUUUCCUGAGUCUUCU against TPD52L2, the seed-corrected z-score is -2.41.

UGCGGAUACAGAUCACUCC against WDR87: the seed-corrected z-score was -2.28. Regarding AUCUUUACAAAUACCCUGC against BCL11A, the seed-corrected z-score amounted to -0.136.

In turn, UUCUUUUAUUGCCUCGGGU against KISS1 came in with a seed-corrected z-score of 0.198. The result for UAUUUAUUGCGAGAAUCAG against CLCN4 reads -3.96. The value for UAAUCCGUAAAUUCGAUAC against RNF139 was 0.709; that for UUCGUGGGUAGCCAUGACC against F8A2 was 0.752.

As to GAUGGAGGUGCCAUGGUUG against ZSWIM3, the seed-corrected z-score came to -0.304. UCCGCGUAUAAAUAGGUGC against RSPH1 showed a seed-corrected z-score of -0.487. In turn, UUGUAUACAACCUAUCAAC against B4GALT6 yielded a seed-corrected z-score of -0.657.

For the sequence UUCCAGUUGAGUGGUGUCC against SLA2, the seed-corrected z-score was -2.67. As for UUGGGCUUCUUCCUAAUGC against SLC16A3, the seed-corrected z-score was -0.147.

On to UUAGCAUCCACGAUACCAC against CFAP47, for which the seed-corrected z-score amounted to 0.706.

The sequence AUAGUUAUUCUUGUCGGGC against HVCN1 returned a seed-corrected z-score of -0.696. The result for UCUGCGUACUCAUCCAUCC against GALNT10 reads 0.408.

The values above are taken from PubChem BioAssay AID1159506 (National Center for Advancing Translational Sciences (NCATS), 2015).
